The record followed here is PubChem BioAssay (NCI).

Structures are written as SMILES. About 83,000 compounds went through this panel and 20% of them were active in at least one assay; those are over-represented in the sample as a whole.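 Each cell line was grown in a 96-well plate and treated with one concentration of compound for 48 hours. Values below 10 were considered active.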 A number with no mark means an inactive call. Active and inactive are the calls of the source.

Test systems include SK-MEL-2 melanoma; EKVX NSCLC; SN12C renal; UO-31 renal; TK-10 renal; ACHN renal; CAKI-1 renal; A498 renal; CCRF-CEM leukemia; MOLT-4 leukemia.
Common to all, as to experiment: NCI-60 one-dose screen, 48 h (100 = growth as untreated, 0 = no growth, -100 = all killed)
Holding throughout (settings): 10 µM unless noted

Regarding `Cc1c(Cl)cccc1C(=O)Nc1nc2c(s1)CN(C(=O)Nc1cccc(C(F)(F)F)c1)CC2`, the growth in the test with SK-MEL-2 melanoma is 37.4%; in the test on EKVX NSCLC it was 46%; in the test with SN12C renal, 26%; with UO-31 renal, 27.8%; in the test on TK-10 renal it was 50.9%; in the test with ACHN renal, 18.3%. For the same compound, the growth is 15.9% with CAKI-1 renal, -10.2% (active) with A498 renal, 16.7% in the test on CCRF-CEM leukemia and 15.9% in the test with MOLT-4 leukemia.
On to `N#C/C(=C\c1ccc(Br)cc1)c1cc2ccccc2[nH]1`, for which the growth in the test on SK-MEL-2 melanoma was 114%; with EKVX NSCLC, 91%; with SN12C renal, 97.6%; in the test on UO-31 renal it was 86.8%; with TK-10 renal, 119%; with ACHN renal, 102%. Moreover, the growth in the test on CAKI-1 renal is 92.7%; in the test on A498 renal it was 89.1%; with CCRF-CEM leukemia, -42.4% (active); with MOLT-4 leukemia it was 84.5%.
`NC(=O)OCCn1cc(-c2nc(-c3c[nH]c4ncccc34)cs2)c2ccccc21`: the growth in the test on SK-MEL-2 melanoma was 2.38% (active); with EKVX NSCLC it was 42.1%; in the test with SN12C renal it was 49.1%; in the test with UO-31 renal it was 34.1%; with TK-10 renal, 62.3%; with ACHN renal, 38%. The growth in the test with CAKI-1 renal was 34.5%; with A498 renal, -11.7% (active); with CCRF-CEM leukemia, 21.7%; with MOLT-4 leukemia, 19.6%.
With `Clc1nccc2c(-c3csc(-c4c[nH]c5ccccc45)n3)c[nH]c12`, the growth with SK-MEL-2 melanoma was 79.5%; in the test with EKVX NSCLC, 63.2%; in the test on SN12C renal, 59.2%; in the test on UO-31 renal, 25.9%; in the test on TK-10 renal, 55.8%; in the test with ACHN renal, 24.4%. Also, the growth in the test on CAKI-1 renal is 52.3%; in the test on A498 renal it was 32.7%; in the test on CCRF-CEM leukemia, 31.1%; in the test on MOLT-4 leukemia, 40.5%.
For `CCN1C(=S)N(CC)C2C1NC(=S)N2/N=C/C=C/c1ccccc1OC` (stereo not given), the growth in the test with SK-MEL-2 melanoma was 46.7%; in the test on EKVX NSCLC, 49.3%; in the test on SN12C renal it was 28.5%; in the test on UO-31 renal it was 43.5%; in the test with TK-10 renal it was 71.4%; in the test with ACHN renal, 33.7%. Further, the growth with CAKI-1 renal is 34.1%; with A498 renal, 16.3%; in the test with CCRF-CEM leukemia, 12.2%; with MOLT-4 leukemia, 17.7%.
As for `CCCCn1sc(=O)n(Cc2ccc(CNC(=O)OCc3ccc4c(Br)cc(Br)c(O)c4n3)cc2)c1=O`, the growth in the test on SK-MEL-2 melanoma was 45.6%; in the test on EKVX NSCLC, 103%; in the test on SN12C renal, 29.5%; in the test on UO-31 renal, 42.7%; in the test with TK-10 renal it was 74.8%; with ACHN renal, 33.6%. Moreover, the growth in the test on CAKI-1 renal is 22.4%; in the test on A498 renal it was -7.85% (active); in the test on CCRF-CEM leukemia, 18.1%; with MOLT-4 leukemia it was 14.6%.
As for `C=NNc1ccccc1`, the growth is 123% in the test with SK-MEL-2 melanoma; 92.8% in the test with EKVX NSCLC; 89.6% in the test on SN12C renal; 71% with UO-31 renal; 127% in the test on TK-10 renal; 78% in the test on ACHN renal. Also, the growth with CAKI-1 renal is 84.1%; in the test with A498 renal, 77.1%; in the test with CCRF-CEM leukemia, 71.5%; in the test on MOLT-4 leukemia, 105%.
As for `Cc1ccc(S(=O)(=O)n2cc(C3C(Cl)C(=O)N3c3ccc(N4CCOCC4=O)cc3)c3ccccc32)cc1` (stereo not given), the growth in the test with SK-MEL-2 melanoma is 74.7%; in the test with EKVX NSCLC, 72.6%; in the test on SN12C renal, 44.5%; in the test with UO-31 renal, 37.6%; with TK-10 renal it was 88%; with ACHN renal it was 71.4%. Further, the growth was 24.9% in the test with CAKI-1 renal, 65.8% in the test with A498 renal, 29.5% in the test on CCRF-CEM leukemia and 47.5% in the test on MOLT-4 leukemia.
As to `Cc1nn(-c2ccccc2)c(/N=C/N(C)C)c1/C=C/C(=O)c1ccc(Cl)cc1`, the growth was 99.4% in the test with SK-MEL-2 melanoma; 77.4% in the test on EKVX NSCLC; 82.5% with SN12C renal; 78.1% with UO-31 renal; 104% in the test with TK-10 renal; 102% in the test with ACHN renal. For the same compound, the growth in the test with CAKI-1 renal is 50.4%; in the test on A498 renal it was 92.6%; in the test with CCRF-CEM leukemia, 66.6%; in the test with MOLT-4 leukemia, 60.9%.
For `CCN(CC)CCOc1nc2c3ccc(Cl)cc3nn2c2ccccc12`, the growth was 72.5% with SK-MEL-2 melanoma; 28.9% in the test on EKVX NSCLC; 19.9% with SN12C renal; -13.2% (active) in the test with UO-31 renal; 51% in the test with TK-10 renal; 8.93% (active) with ACHN renal. The growth was 16.5% in the test with CAKI-1 renal, -12.2% (active) in the test on A498 renal, 30.6% with CCRF-CEM leukemia and 10.9% with MOLT-4 leukemia.
In the case of `Clc1ccc(-c2cn3ccsc3n2)c(Cl)c1Cl`, the growth in the test on SK-MEL-2 melanoma was 88.6%; in the test on EKVX NSCLC it was 65.2%; in the test with SN12C renal, 77.9%; in the test on UO-31 renal it was 70.1%; in the test with TK-10 renal, 105%; in the test with ACHN renal, 90.1%. The growth with CAKI-1 renal was 71.8%; in the test on A498 renal it was 76.7%; with CCRF-CEM leukemia, 93.6%; with MOLT-4 leukemia, 80.4%.
Consider `Brc1ccc(-c2cnc3nonc3n2)cc1`, for which the growth was 88.9% in the test on SK-MEL-2 melanoma; 72.1% with EKVX NSCLC; 96.1% in the test with SN12C renal; 63.6% with UO-31 renal; 96.3% in the test with TK-10 renal; 76.9% in the test with ACHN renal. Also, the growth in the test with CAKI-1 renal is 59.7%; in the test with A498 renal, 96.7%; in the test on CCRF-CEM leukemia, 30%; in the test with MOLT-4 leukemia, 37.5%.
Consider `NC(=O)c1c(NC(=O)c2ccc(Cl)cc2)sc2c1CCC(=O)C2`, for which the growth was 99.6% with SK-MEL-2 melanoma; 92.7% with EKVX NSCLC; 71.8% in the test on SN12C renal; 40.7% with UO-31 renal; 85.2% with TK-10 renal; 45.6% in the test with ACHN renal. The growth in the test with CAKI-1 renal was 18.6%; in the test on A498 renal it was 77%; with CCRF-CEM leukemia, 7.15% (active); with MOLT-4 leukemia, 46.3%.
